Records with an inconclusive call do not appear. Activity calls are given as the source filed them. Calls come from the whole dose curve; as a rule, active = well fitted inhibition curve with a large enough effect; inconclusive = small, poorly fitted or top-dose-only effect; inactive = no such curve, though single readings can be large or run the other way.

This note sets out measurements from PubChem BioAssay AID1224858 (National Center for Advancing Translational Sciences (NCATS), 2016).

The nature of this experiment: Confirmation assay for measurement of the activity of small molecule inhibitors on Zika virus induced Caspase-3 activity in human astrocytes. The note with it: ZIKV-induced caspase-3/7 luminescence, 6 h; series mostly up to 46.1 µM; activity, negative = inhibition: at the top concentration. The source says:
National Center for Advancing Translational Sciences [NCATS] Johns Hopkins University School of Medicine Florida State University Assay Overview: Increase in the Caspase-3 activity indicates an activation of apoptosis cell death pathway caused by Zika virus infection in certain types of neuronal cells including human neural progenitor cells (hNPCs), astrocytes, and astrocytoma cell line (SNB-19). This cell-based caspase-3 activity assay measures the increased caspase-3 activity in the human astrocytes after a 6-hour Zika virus infection with a luminescence readout. A decrease in the luminescence signal in this assay by small molecule treatment indicates an inhibitory effect of that small molecule on the Zika virus induced caspase-3 activity that may correlate with its effect on reduction of Zika virus caused cell death.
Assay Protocol Summary: The medium for astrocytes contains AM basal medium (ScienCell, Cat.# 1801), AGS (ScienCell, Cat.# 1801), 10% FBS, and 1% Pen/Strep. A Caspase-Glo 3/7 assay kit (catalog number G8092; Promega, Madison, WI) was used to detect caspase-3 activity induced by Zika virus infection in human cells. The reagent mixture was reconstituted as described in the protocol from the manufacturer. Polystyrene tissue culture treated and PDL coated white plates were obtained from Greiner Bio-One (Monroe, NC). Cells were seeded in 384- or 1536-well assay plates and cultured at 37 C with 5% CO2 for 16 to 20 hours. The typical cell seeding density in the 1536-well plate assay is 350 cells/well in 3 ul medium for astrocytes in tissue culture treated plates. Compounds were added to cells and incubated for one hour before addition of ZIKV solution to cells (2 FFU/cell). After incubation at 37 C with 5% CO2 for 6 hours, the reagent mixture of Caspase-Glo 3/7 assay kit was added to each well, followed by incubation at room temperature for 30 minutes. The luminescence intensity of the assay plates was measured using a ViewLux plate reader (PerkinElmer). Data were normalized by using the cell-containing wells without ZIKV as a negative control (0% induction of caspase 3/7 activity) and wells containing ZIKV infected cells (Caspase-3 activity induced) as a positive control (100% induction of caspase 3 activity). The percentage inhibitions of the increased Caspase-3 activity by small molecule inhibitors were then calculated.
Turning to `O=C(Nc1ncc([N+](=O)[O-])s1)c1cccs1`, the Potency was 1.95 µM (active).
Still for that read-out and setting: the result for `CC(C)c1ccc2oc3nc(N)c(C(=O)O)cc3c(=O)c2c1` reads 1.95 µM (active).
For the compound `N[C@H](CSC(c1ccccc1)(c1ccccc1)c1ccccc1)C(=O)O`, the “activity, negative = inhibition” value was 17.5% (inactive).
On the same count and under the same terms, the result for `O=S(=O)(O)CCSSCCS(=O)(=O)O` reads 2.17% (inactive).
For the compound `Cc1c(NC(=O)c2ccc(C(C)(C)C)cc2)cccc1-c1cn(C)c(=O)c(Nc2ccc(C(=O)N3CCOCC3)cc2)n1`, the “activity, negative = inhibition” value is -4.1% (inactive).
For the compound `COc1ccc(C=CC(=O)Nc2ccccc2C(=O)O)cc1OC`, the Potency is 17.3 µM (active).
Regarding `Nc1ccc(N=Nc2ccccc2)c(N)n1`, the Potency is 15.5 µM (active).
Same read-out and setting: under `CC(C)Oc1ccc2c(=O)c(-c3ccccc3)coc2c1` stands 10.9 µM (active).
`CCCS(=O)c1ccc2nc(NC(=O)OC)[nH]c2c1` (stereo not given): the Potency is 13.8 µM (active).
With `O=c1cc(-c2ccccc2)oc2cc(O)c(O)c(O)c12`, the “activity, negative = inhibition” value was -14% (inactive).
The same measure, in the same setting: under `O=C(CS)Nc1ccccc1` stands 14% (inactive); under `NC1CCC(Nc2nc(Nc3ccc(C(=O)N4CCCCC4)cc3)c3ncn(-c4cccc(F)c4)c3n2)CC1` (stereo not given), 55.7% (inactive).
`O=C(O)[C@@H](c1ccc(OCc2ccc3ccccc3n2)cc1)C1CCCC1`: the Potency is 8.69 µM (active).
As for `O=C(Nc1ccc(C(=O)O)c(O)c1)c1ccccc1`, the Potency was 4.89 µM (active).
The same measure, in the same setting: the result for `Cc1cc(O)c2c(c1)C(=O)c1cc(O)cc(O)c1C2=O` reads 2.75 µM (active); that for `COc1ccc(-c2cc(=O)c3c(O)cc(O)cc3o2)cc1O`, 13.8 µM (active).
The same measure, in the same setting: the result for `O=C(Nc1ccc([N+](=O)[O-])cc1Cl)c1cc(Cl)ccc1O` reads 1.73 µM (active).
For the compound `CCN1CCC(n2cc(CNc3cc(Cl)c4ncc(C#N)c(Nc5ccc(F)c(Cl)c5)c4c3)nn2)CC1`, the “activity, negative = inhibition” value was -8.22% (inactive).
Regarding `CN1CC(=O)N/C1=N/C(=O)Nc1cccc(Cl)c1`, the Potency is 10.9 µM (active).
`CNC1[C@H](O)C(O[C@@H]2C(O)C(O[C@H]3O[C@H]([C@@H](C)NC)CC[C@H]3N)[C@@H](N)C[C@H]2N)OC[C@]1(C)O` (stereo not given in full): the “activity, negative = inhibition” value is 27.9% (inactive).
For the compound `Cc1oncc1C(=O)Nc1ccc(C(F)(F)F)cc1`, the Potency was 3.88 µM (active).
`O=C1NC(=O)C(=Cc2ccc(-c3ccc(F)cc3)o2)S1`: the Potency was 12.3 µM (active).
Turning to `COc1ccc(/C=C/C(=O)Nc2ccccc2C(=O)O)cc1OC`, the Potency was 13.8 µM (active).
Consider `COc1cc(NC(C)CCCN)c2ncccc2c1` (stereo not given), for which the “activity, negative = inhibition” value was 3.92% (inactive).
On to `O=C(O)[C@H](CC(=O)N1C[C@@H]2CCCC[C@H]2C1)Cc1ccccc1`, for which the “activity, negative = inhibition” value was 1.15% (inactive).
Turning to `CC1(C)OC2=C(C(=O)c3ccccc3C2=O)[C@H](NCc2ccccc2)[C@H]1O`, the Potency is 35.5 µM (active).
Regarding `C[C@@H](N)c1ccc(C(=O)Nc2ccnc3[nH]ccc23)cc1`, the “activity, negative = inhibition” value was 0.169% (inactive).
On the same count and under the same terms, under `CC(=C(CCOC(=O)C(C)C)SSC(CCOC(=O)C(C)C)=C(C)N(C=O)Cc1cnc(C)nc1N)N(C=O)Cc1cnc(C)nc1N` stands -20.1% (inactive).
For the compound `CC(=O)Oc1ccccc1C(=O)Nc1ncc([N+](=O)[O-])s1`, the Potency was 1.58 µM (active).
In the case of `O=C(Oc1ccccc1)c1cccc(C(=O)Oc2ccccc2)c1`, the Potency was 6.31 µM (active).
Turning to `Cc1ccc(O)c(-n2nc3ccccc3n2)c1`, the Potency is 7.74 µM (active).
Still for that read-out and setting: under `O=c1c2ccccc2nc2n1CCc1c-2[nH]c2ccccc12` stands 4.89 µM (active).
With `CC(C)(C)OC(=O)CN(Cc1ccc(Cl)cc1)Cc1ccc([N+](=O)[O-])s1`, the “activity, negative = inhibition” value was -24.1% [at 88.3 µM] (inactive).
Same read-out and setting: the result for `C[C@@H](O[C@H]1OCCN(Cc2n[nH]c(=O)[nH]2)[C@@H]1c1ccc(F)cc1)c1cc(C(F)(F)F)cc(C(F)(F)F)c1` reads 123% (inactive).
`O=S(=O)(O)c1ccc2nc(-c3ccccc3)[nH]c2c1`: the Potency was 1.95 µM (active).
As to `COc1cccc(-c2cc(=O)c3ccccc3o2)c1N`, the Potency is 6.9 µM (active).
Regarding `Nc1ccc2c(c1)CN1C(=O)c3ccccc3C1=N2`, the Potency was 2.13 µM (active).
For the compound `Cc1cccc(/C=C/c2ccccc2)n1`, the Potency is 10.9 µM (active).
As to `Cc1c(N)c(=O)n(-c2ccccc2)n1C`, the “activity, negative = inhibition” value is 7.53% (inactive).
On the same count and under the same terms, the result for `Nc1ccc(O)c(C(=O)O)c1` reads -0.275% (inactive).
